Experimental data taken from PubChem BioAssay (NCI).
This is part of a sample that, as a whole, favours compounds with a hit. Of some 83,000 tested, about 20% had one in any assay.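 Method: cells in 96-well plates; compound added at one concentration; 48 h incubation; percent growth measured; values under 10 scored active.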 Values without a mark were called inactive. Calls of active or inactive are those of the source.

Key:
Test in all cases: NCI-60 one-dose screen, 48 h (100 = growth as untreated, 0 = no growth, -100 = all killed)
Settings in all cases: 10 µM unless noted
NCI-H23 lung = tested on: NCI-H23 lung
NCI-H226 lung = tested on: NCI-H226 lung
NCI-H322M lung = tested on: NCI-H322M lung
HOP-62 NSCLC = tested on: HOP-62 NSCLC
NCI-H460 lung = tested on: NCI-H460 lung
HOP-92 NSCLC = tested on: HOP-92 NSCLC
NCI-H522 lung = tested on: NCI-H522 lung
A549/ATCC NSCLC = tested on: A549/ATCC NSCLC
786-0 renal = tested on: 786-0 renal
COLO 205 colon = tested on: COLO 205 colon

CCCCCCCCCCCCCC[N+](C)(C)CCCCCCCCCCCCCC
growth (NCI-H23 lung): 70.3%
growth (NCI-H226 lung): 72.9%
growth (NCI-H322M lung): 98.7%
growth (HOP-62 NSCLC): 86.2%
growth (NCI-H460 lung): 74.3%
growth (HOP-92 NSCLC): 8.4% (active)
growth (NCI-H522 lung): 47.3%
growth (A549/ATCC NSCLC): 55.3%
growth (786-0 renal): 63.4%
growth (COLO 205 colon): 66%

CCOC(=O)c1ccc(NCCC(=O)O)cc1
growth (NCI-H23 lung): 107%
growth (NCI-H226 lung): 100%
growth (NCI-H322M lung): 104%
growth (HOP-62 NSCLC): 95.9%
growth (NCI-H460 lung): 116%
growth (HOP-92 NSCLC): 89.4%
growth (NCI-H522 lung): 91.3%
growth (A549/ATCC NSCLC): 103%
growth (786-0 renal): 96.2%
growth (COLO 205 colon): 121%

CCN(CC)CCCC(C)N/C(c1cccc(OC)c1)=c1\c(=O)[nH]n(-c2c3ccccc3nc3ccccc23)c(=O)\c1=C(/NC(C)CCCN(CC)CC)c1cccc(OC)c1 (stereo not given)
growth (NCI-H23 lung): -26.3% (active)
growth (NCI-H226 lung): -25.2% (active)
growth (NCI-H322M lung): -37.7% (active)
growth (HOP-62 NSCLC): -22.5% (active)
growth (NCI-H460 lung): -34.1% (active)
growth (HOP-92 NSCLC): -70% (active)
growth (NCI-H522 lung): -85.6% (active)
growth (A549/ATCC NSCLC): -59.2% (active)
growth (786-0 renal): 3.27% (active)
growth (COLO 205 colon): -90.1% (active)

Cc1c(-c2ccc(-c3ccccc3F)cc2)nc2ccc(F)cc2c1C(=O)O
growth (NCI-H23 lung): 54.6%
growth (NCI-H226 lung): 65.4%
growth (NCI-H322M lung): 44.5%
growth (HOP-62 NSCLC): 49.3%
growth (NCI-H460 lung): 10.6%
growth (HOP-92 NSCLC): 42.5%
growth (NCI-H522 lung): 34.3%
growth (A549/ATCC NSCLC): 34.7%
growth (786-0 renal): 23%
growth (COLO 205 colon): 49.2%

CC(=O)Nc1nonc1-c1nc2ccccc2n1Cc1ccc(C(C)(C)C)cc1
growth (NCI-H23 lung): 86.7%
growth (NCI-H226 lung): 76.6%
growth (NCI-H322M lung): 83%
growth (HOP-62 NSCLC): 101%
growth (NCI-H460 lung): 79.3%
growth (HOP-92 NSCLC): 57.1%
growth (NCI-H522 lung): 85.1%
growth (A549/ATCC NSCLC): 72.2%
growth (786-0 renal): 70.2%
growth (COLO 205 colon): 98.5%

O=C(Nc1ccccc1)C(CCCCN1C(=O)c2ccccc2C1=O)N1C(=O)c2ccccc2C1=O (stereo not given)
growth (NCI-H23 lung): 107%
growth (NCI-H226 lung): 95.3%
growth (NCI-H322M lung): 98%
growth (HOP-62 NSCLC): 109%
growth (NCI-H460 lung): 109%
growth (HOP-92 NSCLC): 76.8%
growth (NCI-H522 lung): 94.6%
growth (A549/ATCC NSCLC): 97.8%
growth (786-0 renal): 99.6%
growth (COLO 205 colon): 118%

O=C(/C=C/c1ccccc1)C(Br)C(Br)c1ccccc1 (stereo not given)
growth (NCI-H23 lung): 29.4%
growth (NCI-H226 lung): -36.8% (active)
growth (NCI-H322M lung): 100%
growth (HOP-62 NSCLC): 12.5%
growth (NCI-H460 lung): 89.8%
growth (HOP-92 NSCLC): -18.9% (active)
growth (NCI-H522 lung): -78.3% (active)
growth (A549/ATCC NSCLC): 47.2%
growth (786-0 renal): -80.2% (active)
growth (COLO 205 colon): -74.2% (active)

Cc1cc(C)cc(NC(=O)Cn2nncc2CN2C(=O)CSC2=O)c1
growth (NCI-H23 lung): 97.5%
growth (NCI-H226 lung): 104%
growth (NCI-H322M lung): 109%
growth (HOP-62 NSCLC): 102%
growth (NCI-H460 lung): 107%
growth (HOP-92 NSCLC): 124%
growth (NCI-H522 lung): 94.5%
growth (A549/ATCC NSCLC): 102%
growth (786-0 renal): 108%
growth (COLO 205 colon): 108%

Clc1cc(Br)ccc1-c1ccc(CNCC2CCNCC2)o1
growth (NCI-H23 lung): 69.6%
growth (NCI-H226 lung): 48.4%
growth (NCI-H322M lung): 60.2%
growth (HOP-62 NSCLC): 41%
growth (NCI-H460 lung): 9.35% (active)
growth (HOP-92 NSCLC): 56.3%
growth (NCI-H522 lung): 55.3%
growth (A549/ATCC NSCLC): 17%
growth (786-0 renal): 42.3%
growth (COLO 205 colon): 27.9%

[O-]/[N+](=C\c1ccccc1)CC1(O)CCCCC1
growth (NCI-H23 lung): 104%
growth (NCI-H226 lung): 99.5%
growth (NCI-H322M lung): 112%
growth (HOP-62 NSCLC): 109%
growth (NCI-H460 lung): 103%
growth (HOP-92 NSCLC): 78%
growth (NCI-H522 lung): 93.7%
growth (A549/ATCC NSCLC): 101%
growth (786-0 renal): 109%
growth (COLO 205 colon): 117%
